HT1080-NT tox = qHTS for induction of synthetic lethality in tumor cells producing 2HG: qHTS for the HT-1080-NT fibrosarcoma cell line; HT-1080-NT fibrosarcoma viability, CellTiter-Glo ATP luminescence, 48 h; Potency, µM (doses to about 46.1 µM), actives largely listed as cytotoxic; 360,000 tested, 1.6% active;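 further: NT is the 2HG producing partner of a matched IDH1 knockdown line; nearly all actives have a fitted effect of over 55% in size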
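A 48-hour cytotoxicity screen used HT-1080-NT cells plated 2 hours before compound delivery. ATP-based CellTiter-Glo luminescence measured viability, normalized to DMSO and no-cell controls.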
HT1080 IDH1KD tx = qHTS for induction of synthetic lethality in tumor cells producing 2HG: qHTS for the HT-1080-IDH1KD cell line; 360,000 tested, 2% active; Potency, µM (titrated, usually from 46.1 µM), actives largely listed as cytotoxic; HT-1080 IDH1 knockdown viability, ATP luminescence, 48 h
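In this qHTS, HT-1080 cells depleted of IDH1 are exposed for 48 h at 37 °C to compound titrations. Toxicity is scored from CellTiter-Glo luminescence, with DMSO as full viability and medium alone as none.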
DT40 TDP1 no CPT = qHTS for Inhibitors of human tyrosyl-DNA phosphodiesterase 1 (TDP1): qHTS in cells in absence of CPT; 420,000 tested, 15% active; DT40 Tdp1-/- hTDP1 cells, no CPT, ATP luminescence, 48 h; Potency, µM (top dose mostly 46.2 µM), most hits filed as inhibitors; further: nearly all actives have a fitted effect of over 55% in size
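Stably hTDP1-transfected Tdp1-null chicken DT40 cells were treated with library compounds minus camptothecin and grown for at least 48 hr at 37 °C, after which cellular ATP was quantified by luminescence.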
DT40 TDP1 CPT = qHTS for Inhibitors of human tyrosyl-DNA phosphodiesterase 1 (TDP1): qHTS in cells in presence of CPT; Potency, µM (highest dose often 46.2 µM), usual class: inhibitors; AID 686979, 2013; 420,000 tested, 12% active; chicken DT40 Tdp1-/-;hTDP1 cells + 20 nM CPT, ATP luminescence, 48 h; further: nearly all actives have a fitted effect of over 55% in size
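Chicken DT40 Tdp1-/- cells complemented with human TDP1, 400 cells/well, exposed to compounds plus 20 nM camptothecin for at least 48 h at 37 C; viability read as ATP content by CellTiter-Glo luminescence.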
IL1B secr inh = qHTS for Inhibitors of Inflammasome Signaling: IL-1-beta AlphaLISA Primary Screen; THP-1 LPS/ATP IL-1B secretion, AlphaLISA, 16 h; stronger effect = lower value; 360,000 tested, 4.7% active; activity change, % at 57.5 µM; AID 743279, 2014; in the data active means activity change below about -50%; inconclusive means mostly about -30% to -49%
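Secreted IL-1B measured by AlphaLISA bead assay after 16 h compound exposure of THP-1 cells; compounds (final up to 57.5 uM) added 1 h before LPS (250 ng/mL) and ATP (1.25 mM) stimulation; lower signal means less secretion.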
Large screens that a line does not name were inactive. Sampled rows, rich in hits. Any-hit rate of the full collection: about 19%. Unless noted, the call rests on the fitted dose curve; in most records, active means well fitted curve in the direction sought with a large enough effect; inconclusive means small, poorly fitted or top-dose-only effect, or another doubt; inactive means no such curve, though single readings can be large; an effect the other way counts as inactive or inconclusive.

CCC(CC)C(=O)OCc1cc(=O)n2nc(C3CCCCC3)sc2n1	DT40 TDP1 no CPT inconclusive (no result: HT1080-NT tox, HT1080 IDH1KD tx, IL1B secr inh)
CC(=O)N/N=C/c1cc([N+](=O)[O-])ccc1OCCOc1ccccc1	DT40 TDP1 no CPT 16µM, DT40 TDP1 CPT inconclusive
COc1ccc(NS(=O)(=O)c2cccc(C(=O)N3CCOCC3)c2)cc1	none
COc1ccc(C(=O)/C=C/c2ccc(OC(=O)c3cc(OC)c(OC)c(OC)c3)cc2)cc1	HT1080-NT tox inconclusive, HT1080 IDH1KD tx inconclusive, DT40 TDP1 no CPT 21µM, DT40 TDP1 CPT inconclusive, IL1B secr inh -83
CC(C)CN(C(=O)CCNC(=O)c1ccc(Cl)cc1)C1CCS(=O)(=O)C1 (configuration not stated)	DT40 TDP1 no CPT inconclusive, DT40 TDP1 CPT inconclusive
O=[N+]([O-])c1cc(Cl)ccc1N1CCN(c2ccccc2O)CC1	DT40 TDP1 no CPT inconclusive, IL1B secr inh -95.6
COc1ccccc1COCC(O)CNCCc1ccc(C(F)(F)F)cc1 (configuration not stated)	DT40 TDP1 no CPT inconclusive, DT40 TDP1 CPT inconclusive, IL1B secr inh -77.5
CC(=O)NCCn1c(SCc2ccccc2F)nc2ccccc2c1=O	DT40 TDP1 no CPT 21µM, DT40 TDP1 CPT 16µM
COC(=O)CCCCCN1C(=O)NC(c2ccccc2)C(C(=O)OCc2ccccc2)=C1C (configuration not stated)	DT40 TDP1 no CPT 16.4µM, DT40 TDP1 CPT 20.6µM
C=CCn1c(=S)[nH]c2scc(-c3ccc(C)o3)c2c1=O	HT1080-NT tox 13µM, HT1080 IDH1KD tx 16µM, DT40 TDP1 no CPT 10µM, DT40 TDP1 CPT inconclusive
Cc1ccccc1-c1nc(-c2ccc(NC(=O)c3cccs3)cc2)no1	HT1080 IDH1KD tx inconclusive, DT40 TDP1 no CPT inconclusive, DT40 TDP1 CPT 23µM, IL1B secr inh inconclusive
O=C(NNC(=O)C(c1ccccc1)c1ccccc1)c1ccccn1	HT1080-NT tox inconclusive, HT1080 IDH1KD tx inconclusive, DT40 TDP1 no CPT 2.3µM, DT40 TDP1 CPT 2.9µM, IL1B secr inh -68
CCc1c(C(=O)NCCc2cccc(C)c2)[nH]c(C)c1C(C)=O	HT1080 IDH1KD tx inconclusive, DT40 TDP1 no CPT 10µM, DT40 TDP1 CPT 16µM
COc1cc(C(=O)NC(=S)NNC(=O)c2ccc3c(c2)OCO3)cc(OC)c1OC	HT1080-NT tox inconclusive, HT1080 IDH1KD tx inconclusive, DT40 TDP1 no CPT inconclusive, DT40 TDP1 CPT inconclusive
CCn1c(Cc2ccccc2)nnc1SCC(=O)Nc1ccc2c(c1)OCCO2	none
COC(=O)c1ccc(Cn2cnc3c(N)ncnc32)cc1	none
COC(=O)c1ccc(Nc2nc(-c3ccccc3Cl)nc3ccccc23)cc1	DT40 TDP1 no CPT 16.4µM, DT40 TDP1 CPT inconclusive (no result: HT1080-NT tox, HT1080 IDH1KD tx, IL1B secr inh)
Cc1cc(NC(=O)CCCC(=O)NCc2cccs2)no1	none
COC(=O)c1cccc(NS(=O)(=O)c2ccc(OC)cc2)c1C	HT1080-NT tox 11.6µM, DT40 TDP1 no CPT 6.51µM, DT40 TDP1 CPT 5.17µM
CCC(=O)NC(c1ccc(N(C)C)cc1)c1c(O)ccc2ccccc12 (configuration not stated)	DT40 TDP1 no CPT inconclusive
C=CCn1c(=O)[nH]c2cc(C(=O)N3CCN(c4cc(C)ccc4C)CC3)ccc2c1=O	DT40 TDP1 no CPT inconclusive, DT40 TDP1 CPT inconclusive
CCOc1cc(NC(=S)NCC2CCCO2)c(OCC)cc1NC(=O)CC (configuration not stated)	HT1080-NT tox inconclusive
CCn1nc(C)cc1C(=O)N1CCCC(C(=O)c2ccc3ccccc3c2)C1 (configuration not stated)	DT40 TDP1 no CPT 7.3µM, DT40 TDP1 CPT 12µM
Cc1cc(C)n(CCC(=O)N/N=C/c2c(O)ccc3ccccc23)n1	HT1080-NT tox inconclusive, HT1080 IDH1KD tx inconclusive, DT40 TDP1 no CPT 4.6µM, DT40 TDP1 CPT 5.8µM
COC(CNc1ncnc2sc(-c3ccccc3)cc12)OC	DT40 TDP1 no CPT inconclusive, DT40 TDP1 CPT inconclusive, IL1B secr inh inconclusive
COc1ccccc1CN(C)C(=O)c1ccccc1SCC(=O)N1CCCC1	DT40 TDP1 CPT inconclusive
C/C(=N\N1CCN(C2c3ccccc3-c3ccccc32)CC1)c1ccncc1	DT40 TDP1 no CPT 16.4µM, DT40 TDP1 CPT 16.4µM
NCCCN(Cc1ccc(Cl)c(Cl)c1)c1ccc(Br)cn1	HT1080-NT tox inconclusive, HT1080 IDH1KD tx 11µM, DT40 TDP1 no CPT 5µM, DT40 TDP1 CPT 3.5µM (no result: IL1B secr inh)
COc1cc(Nc2ccccn2)cc(C(=O)Nc2cccc(C(F)(F)F)c2)c1	HT1080-NT tox inconclusive, HT1080 IDH1KD tx inconclusive, DT40 TDP1 no CPT inconclusive, DT40 TDP1 CPT 16µM
COc1cc(OC)c(NC(=O)CNC(=O)Cn2ccc3ccccc3c2=O)cc1Cl	none
O=C(Nc1nc(-c2ccncc2)cs1)c1ccco1	DT40 TDP1 no CPT 11µM, DT40 TDP1 CPT inconclusive
Cc1c(C(=O)N2CCCC2)c(S(=O)(=O)Nc2ccccc2Cl)c(C)n1C	none
COc1cc(/C=N/Nc2ccc3ccccc3c2)ccc1OC(=O)c1ccco1	none
O=C(NN=C1CCC(c2ccccc2)CC1)c1cc2c(s1)CCCC2 (configuration not stated)	none
COc1ccccc1NS(=O)(=O)c1cc(N/C(=N\S(=O)(=O)c2ccccc2)c2ccc(F)cc2)ccc1Cl	DT40 TDP1 CPT 18µM (no result: DT40 TDP1 no CPT)
Cc1nc2cc(NC(=O)[C@@H]3C[C@@H](Sc4ccccn4)CN3Cc3ccc(F)cc3F)ccc2s1	none (no result: HT1080-NT tox, HT1080 IDH1KD tx, IL1B secr inh)
CN(C(=O)COC(=O)/C=C/c1ccccc1[N+](=O)[O-])c1ccccc1	none
CCCS(=O)(=O)NCc1c(C)ncc2c1CCN(C(=O)c1cccc(Cl)c1F)C2	none (no result: HT1080-NT tox, HT1080 IDH1KD tx, IL1B secr inh)
CCc1nc2ccc(C(=O)NCCc3c[nH]c4ccccc34)cn2c1N(C)Cc1nccn1C	DT40 TDP1 CPT inconclusive
Cc1ccc(O)c(NC(=O)C2CCCN2C(=O)OCc2ccccc2)c1 (configuration not stated)	none
CCc1n[nH]c2c1/C(=N\O)CC(c1ccccc1)C2 (configuration not stated)	DT40 TDP1 no CPT 23µM, DT40 TDP1 CPT inconclusive
CCCC(=O)Nc1nn(CC(C)C)c2nc3cc(C)ccc3cc12	none
